# Assay results: PubChem BioAssay AID2284100 (EPA ToxCast)
# Calls of active or inactive are those of the source. The calls were made as follows: active = hit-call score of the fitted dose curve at least 0.9, where 1 is the maximum; inactive = score below 0.9.
# Target: human KDR (VEGFR2) Receptor Tyrosine Kinase, KDR (gene 3791) (UniProt P35968)
# Assay: ERF_FR_ENZ_hKDR: Eurofins (ERF) Enzymatic Radiometric [Km ATP] KinaseProfiler LeadHunter Assay for human KDR (VEGFR2) Receptor Tyrosine Kinase
# Method: ERF_FR_ENZ_hKDR is a biochemical, single-readout assay that uses extracted gene-proteins in a cell-free assay. Measurements were taken 1 hour after chemical dosing in a 96-well plate. See KDR (VEGFR2) Human RTK Kinase Enzymatic LANCE Assay [Km ATP], Cerep.ERF_FR_ENZ_hKDR is an assay component calculated from the ERF_FR_ENZ_hKDR assay. It is designed to measure enzyme activity using a type of enzyme reporter as detected by fluorescence intensity with LANCE technology.Data from the assay component ERF_FR_ENZ_hKDR was analyzed at the assay endpoint, ERF_FR_ENZ_hKDR, in the positive analysis fitting direction relative to DMSO as the negative control and baseline of activity. Using a type of enzyme reporter, loss-of-signal activity can be used to understand changes in enzymatic activity as they relate to gene KDR. To generalize the intended target to other relatable targets, this assay endpoint is annotated to the kinase intended target family, where the subfamily is receptor tyrosine kinase.
# KDR (h) is incubated with 8 mM MOPS pH 7.0, 0.2 mM EDTA, 0.33 mg/mL myelin basic protein, 10 mM MgAcetate and [gamma-33P]-ATP (specific activity and concentration as required). The reaction is initiated by the addition of the Mg/ATP mix. After incubation for 40 minutes at room temperature, the reaction is stopped by the addition of phosphoric acid to a concentration of 0.5%. […]
# Sequence of human KDR (VEGFR2) Receptor Tyrosine Kinase, KDR (gene 3791) (P35968 whole entry, looked up): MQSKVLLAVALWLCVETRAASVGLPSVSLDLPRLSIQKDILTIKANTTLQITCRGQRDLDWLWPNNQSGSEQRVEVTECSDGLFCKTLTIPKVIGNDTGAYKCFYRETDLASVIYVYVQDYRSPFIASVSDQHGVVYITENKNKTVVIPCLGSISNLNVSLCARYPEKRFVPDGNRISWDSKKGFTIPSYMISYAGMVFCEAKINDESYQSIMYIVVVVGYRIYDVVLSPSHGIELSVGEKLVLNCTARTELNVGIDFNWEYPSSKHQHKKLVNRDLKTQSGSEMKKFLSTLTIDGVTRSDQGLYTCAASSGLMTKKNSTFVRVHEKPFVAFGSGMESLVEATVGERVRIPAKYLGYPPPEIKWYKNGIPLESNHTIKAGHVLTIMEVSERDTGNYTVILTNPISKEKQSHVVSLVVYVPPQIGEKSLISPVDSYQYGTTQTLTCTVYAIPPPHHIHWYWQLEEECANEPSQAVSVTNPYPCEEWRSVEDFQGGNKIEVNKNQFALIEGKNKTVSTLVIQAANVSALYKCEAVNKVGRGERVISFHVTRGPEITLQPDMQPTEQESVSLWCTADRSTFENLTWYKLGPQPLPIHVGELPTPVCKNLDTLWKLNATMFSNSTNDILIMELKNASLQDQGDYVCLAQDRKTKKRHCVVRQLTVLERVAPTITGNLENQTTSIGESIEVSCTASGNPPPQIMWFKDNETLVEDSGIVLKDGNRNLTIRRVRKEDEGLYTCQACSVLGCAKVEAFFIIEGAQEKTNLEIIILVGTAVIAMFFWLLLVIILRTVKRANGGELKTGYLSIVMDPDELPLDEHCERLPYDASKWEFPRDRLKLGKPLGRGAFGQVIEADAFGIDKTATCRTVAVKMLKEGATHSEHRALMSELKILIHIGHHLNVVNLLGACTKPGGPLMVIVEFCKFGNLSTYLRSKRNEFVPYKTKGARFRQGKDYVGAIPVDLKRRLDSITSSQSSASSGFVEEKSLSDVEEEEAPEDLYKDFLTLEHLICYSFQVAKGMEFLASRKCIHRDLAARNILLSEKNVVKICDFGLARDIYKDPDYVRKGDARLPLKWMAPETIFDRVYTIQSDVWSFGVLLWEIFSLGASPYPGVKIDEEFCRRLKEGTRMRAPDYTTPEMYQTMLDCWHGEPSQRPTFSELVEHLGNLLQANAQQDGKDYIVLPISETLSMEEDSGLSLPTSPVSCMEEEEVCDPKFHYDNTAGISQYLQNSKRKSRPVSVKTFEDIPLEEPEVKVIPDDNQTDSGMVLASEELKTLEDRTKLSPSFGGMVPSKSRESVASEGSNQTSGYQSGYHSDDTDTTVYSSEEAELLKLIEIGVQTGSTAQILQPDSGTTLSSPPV
row,SMILES,AC50
1,O=C(/C=C/c1ccc(O)cc1)CC(=O)/C=C/c1ccc(O)cc1,2390 nM (active)
